This note sets out measurements from PubChem BioAssay (Tox21).

Where “and” joins values, the source holds several entries; their conditions need not be identical. Identical values can stand only once. Records with an inconclusive call do not appear. Where a call stands in place of a potency, no number is given. Calls of active or inactive are those of the source. Calls follow the shape of the dose curve; as a rule, active = well fitted activation curve with a large enough effect in the repeat runs; inconclusive = weak or mixed curves; inactive = no such curve, though single readings can be large or run the other way.
Potency is read from the fitted curve at half-maximal effect.

The test deals with Nuclear receptor subfamily 1 group I member 3 (Homo sapiens) (UniProt Q14994). Nature of the test: qHTS assay to identify small molecule agonists of the constitutive androstane receptor (CAR) signaling pathway (AID 1224839). Also: nearly all actives have a fitted effect of over 15% in size.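 As to activation: HepG2 cells stably carrying human CAR and a CYP2B6 luciferase reporter.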 Conditions: HepG2 hCAR CYP2B6-luciferase, agonist mode, 24 h; series mostly up to 92.4 µM. The source says: National Center for Advancing Translational Sciences [NCATS] NIH Chemical Genomics Center [NCGC] U.S. Environmental Protection Agency [EPA] National Institutes of Environmental Health Sciences [NIEHS] National Toxicology Program [NTP] Assay overview: The constitutive androstane receptor (CAR) is a nuclear receptor which regulates multiple drug metabolizing enzymes (DMEs) and transporters. Activating CAR will generally increase the transcription and subsequent translation of CYP2B6 and CYP3A4. These two DMEs represent about 50% of the drug metabolizing potential in the body. […] Recently, there have also been studies performed indicating CARs role in energy metabolism and cancer therapy. Therefore, inducing CARs activity could have a potential effect on diabetes and cancer. Identifying environmental toxins and compounds which modulate CAR, through the use of the Tox21 10K compound collection, will be an important step in determining the toxicity and potential therapeutic effects these factors will have on the human body.
Nuclear receptor subfamily 1 group I member 3 (Homo sapiens), sequence (Q14994 whole entry, looked up): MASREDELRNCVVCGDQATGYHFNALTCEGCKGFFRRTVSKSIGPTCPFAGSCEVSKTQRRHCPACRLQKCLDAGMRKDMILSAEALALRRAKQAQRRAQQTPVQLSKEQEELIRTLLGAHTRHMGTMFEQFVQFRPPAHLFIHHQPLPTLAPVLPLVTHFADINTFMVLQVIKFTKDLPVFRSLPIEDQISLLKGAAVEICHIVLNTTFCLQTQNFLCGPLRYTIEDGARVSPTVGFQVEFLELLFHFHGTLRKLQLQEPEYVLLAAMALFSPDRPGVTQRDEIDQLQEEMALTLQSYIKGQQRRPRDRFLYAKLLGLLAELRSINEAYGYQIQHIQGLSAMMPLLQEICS
Assay Protocol Summary: A double-stable (hCAR and CYP2B6-2.2kb) transfected cell line, derived from human hepatoma (HepG2) cells, was utilized for the duration of the quantitative high-throughput screens. The HepG2-CYP2B6-hCAR cells suspended in DMEM culture medium supplemented with 10% FBS, 5 ug/mL blasticidin, 0.5 mg/mL geneticin, 100 U/mL penicillin and 100 ug/mL streptomycin were dispensed at 2500 cells/4 uL/well in 1536-well white solid bottom plates using a Multidrop Combi. After the assay plates were incubated at 37 C/5% CO2 for 4 hrs, 23 nL of compounds at 15 concentrations (from 5-48 columns) or positive control (from 1 to 4 columns) were transferred to the assay plates using a Pintool station. One uL of PK11195, was added using a Flying Reagent Dispenser to generate a final concentration of 0.75 uM PK11195 inside each well. After a 24 hr incubation period at 37 C/5% CO2, four uL of ONE-Glo reagent was added into the assay plates using a Flying Reagent Dispenser. After a 30 min incubation period at room temperature, the luminescence intensity in the assay plates was measured using a ViewLux plate reader.
With `c1ccc2cc3c(ccc4ccccc43)cc2c1`, the Potency was 30.7 µM (active) and 27.3 µM (active). Consider `O=C(Nc1ccccc1SSc1ccccc1NC(=O)c1ccccc1)c1ccccc1`, for which the Potency entry was “inactive”.

Take `Cc1cc(OCCOCC[N+](C)(C)Cc2ccccc2)ccc1C(C)(C)CC(C)(C)C`: the Potency result is “inactive”.

In the case of `CCN1CCCC1CNC(=O)c1cc(S(=O)(=O)CC)c(N)cc1OC` (stereo not given), the Potency entry was “inactive”. The same measure, in the same setting: the result for `[Cl][In]([Cl])[Cl]` reads “inactive”. On the same count and under the same terms, the result for `CCCC(=O)c1ccccc1` reads “inactive”; that for `CC(=O)OCCOCCOCCOC(C)=O`, “inactive”; that for `CCCCC(CC)COC(=O)CC(C(=O)OCC(CC)CCCC)S(=O)(=O)O` (stereo not given), “inactive”. In the case of `COc1ccc(CCN2CCC(Nc3nc4ccccc4n3Cc3ccc(F)cc3)CC2)cc1`, the Potency result is “inactive”. Same read-out and setting: the result for `c1ccc2c(c1)-c1cccc3c1c-2cc1ccccc13` reads 21.2 µM (active) and 17.2 µM (active); that for `CC1COC(=O)O1` (stereo not given), “inactive”; that for `Cc1cc(Cc2cc(C)cc(C(C)(C)C)c2O)c(O)c(C(C)(C)C)c1`, “inactive”.

Turning to `c1ccc2n[nH]nc2c1`, the Potency result was “inactive”. On the same count and under the same terms, the value for `CC(C)CCOC(=O)c1ccc(N(C)C)cc1` was 13.3 µM (active); that for `CC(COc1ccccc1)N(CCCl)Cc1ccccc1` (stereo not given) was 27.6 µM (active) and 8.63 µM (active) and 10.6 µM (active); that for `O=C(O)CCc1ccccc1` was “inactive”. As for `Oc1c(Cl)cc(Cl)cc1Sc1cc(Cl)cc(Cl)c1O`, the Potency result was “inactive”. For the compound `NC(Cc1ccc(Cl)cc1)C(=O)O` (stereo not given), the activation is 0.949% [at 0.349 µM] (inactive).

On to `O=C1CC2(CCCC2)CC(=O)N1CCCCN1CCN(c2ncccn2)CC1`, for which the Potency result is “inactive”. The same measure, in the same setting: the value for `CC(C)(C)NCC(O)COc1ccccc1OCC1CCCO1` (stereo not given) was “inactive”; that for `CCOc1ccccc1C(N)=O` was “inactive”; that for `O=C(Oc1ccccc1)c1ccccc1O` was “inactive”. For `COC(=O)/C=C/c1ccccc1`, the Potency entry was “inactive”. The same measure, in the same setting: the value for `NC(N)=NC(=O)Cc1c(Cl)cccc1Cl` was “inactive”; that for `Nc1nc2ccccc2[nH]1` was “inactive”. Regarding `OCC(CO)N[C@H]1C[C@](O)(CO)[C@@H](O)[C@H](O)[C@H]1O`, the Potency result was “inactive”.

As to `CCOC(=O)C(C)C(C)=O` (stereo not given), the Potency result is “inactive”. Regarding `CCN(CC)C(=S)SSC(=S)N(CC)CC`, the Potency result is “inactive”. For the compound `OCCN1CCNCC1`, the Potency result is “inactive”. Turning to `CC[C@H]1CN2CCc3cc(OC)c(OC)cc3[C@@H]2C[C@@H]1C[C@H]1NCCc2cc(OC)c(OC)cc21`, the Potency entry is “inactive”. For the compound `Cc1ccnc2c1NC(=O)c1cccnc1N2C1CC1`, the Potency result was “inactive”. As to `CCCCCC(=O)O[C@]1(C(C)=O)CC[C@H]2[C@@H]3CCC4=CC(=O)CC[C@]4(C)[C@H]3CC[C@@]21C`, the Potency entry was “inactive”. Still for that read-out and setting: the result for `CCCCCCCCCCCCCC[P+](CCCC)(CCCC)CCCC` reads “inactive”; that for `CCN(CC)C(=O)Nc1ccc(OCC(O)CNC(C)(C)C)c(C(C)=O)c1` (stereo not given), “inactive”. Consider `Cc1cc(C2(c3cc(C)c(O)cc3C)OS(=O)(=O)c3ccccc32)c(C)cc1O`, for which the Potency entry is “inactive”. For the compound `Oc1ccc(Cl)cc1Cc1cc(Cl)ccc1O`, the Potency result is “inactive”. With `O=c1n(CC2CO2)c(=O)n(CC2CO2)c(=O)n1CC1CO1` (stereo not given), the Potency entry is “inactive”. Regarding `O=C(O)Cn1cnnn1`, the Potency entry was “inactive”. For the compound `c1cnc2cc3c(cc2n1)C1CNCC3C1`, the Potency result was “inactive”.

Consider `CC(=O)N[C@@H](CS)C(=O)O`, for which the Potency result is “inactive”.
